Source: PubChem BioAssay
Most compounds without a hit are left out; they make up all but 3.2% or so of the library.
USP1 inh: inhibitors of human USP1/UAF1 deubiquitinase; O94782; recombinant USP1/UAF1, Ub-Rhodamine cleavage fluorescence; Potency, µM (highest dose often 57.1 µM), most hits filed as inhibitors; 390,000 tested, 0.23% active; AID 743255; further: nearly all actives have a fitted effect of over 60% in size
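1 nM enzyme complex + cpd, 15 min RT; start with Ub-Rho 150nM final; kinetic fluorescence ex 480/em 540, 6 reads q60 s. Buffer 50mM HEPES pH 7.8, 0.5mM EDTA, 0.1 mg/ml BSA, 1mM TCEP, 0.01% Tween-20.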
VDR inh: blocks the human vitamin D receptor | Potency, µM, actives largely listed as inhibitors | AID 504847 | 400,000 tested, 0.93% active | P11473 | VDR-SRC2-3 peptide fluorescence polarization, 2 h
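The screen uses fluorescence polarization to detect compounds that interfere with recruitment of the SRC2-3 coactivator peptide to VDR; plates are read after 2 h at room temperature.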
USP2a inh: USP2a (human) protease inhibition. USP2 core, Ub-CHOP2 coupled fluorogenic reporter, 485/531. Potency, µM (top dose mostly 38.3 µM), usual class: inhibitors. 330,000 tested, 0.01% active. AID 463254
Target sequence (O75604 whole entry, looked up): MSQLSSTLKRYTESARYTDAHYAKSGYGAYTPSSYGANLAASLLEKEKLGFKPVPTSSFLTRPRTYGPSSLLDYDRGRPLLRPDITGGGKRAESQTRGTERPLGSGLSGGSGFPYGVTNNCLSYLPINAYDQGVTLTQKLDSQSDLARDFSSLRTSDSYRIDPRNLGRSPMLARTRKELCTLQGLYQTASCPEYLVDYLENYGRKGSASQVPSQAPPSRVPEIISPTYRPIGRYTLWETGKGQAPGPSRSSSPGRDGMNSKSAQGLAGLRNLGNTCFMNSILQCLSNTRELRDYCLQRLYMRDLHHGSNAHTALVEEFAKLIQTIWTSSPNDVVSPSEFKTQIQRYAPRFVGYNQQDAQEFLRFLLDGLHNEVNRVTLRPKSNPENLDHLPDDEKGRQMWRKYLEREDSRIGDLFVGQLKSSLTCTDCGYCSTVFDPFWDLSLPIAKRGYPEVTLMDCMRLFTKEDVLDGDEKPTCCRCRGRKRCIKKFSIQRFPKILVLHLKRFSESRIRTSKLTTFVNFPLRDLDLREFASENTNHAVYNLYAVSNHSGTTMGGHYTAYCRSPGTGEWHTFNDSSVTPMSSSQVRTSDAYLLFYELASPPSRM
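USP2 core (10nM final) preincubated 30min RT with compound in 20mM Tris-HCl pH 8.0, 2mM CaCl2, 2mM beta-mercaptoethanol, 0.05% CHAPS; 25nM Ub-CHOP2 plus 25nM reporter substrate added, fluorescence (Ex485/Em531) read after 60min.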
Coupling enz: coupling enzyme interference in Giardia aldolase counter-screen; coupling enzyme system counterscreen, AmpLite Red fluorescence; activity change, negative = inhibition, % at 58.2 µM, hits read low; 290,000 tested, 0.67% active; AID 2472; in the data active means activity change below about -30%
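Fluorescence at 525 nm excitation and 598 nm emission measured inhibition of the coupled detection system without aldolase. Compounds (at 57.5 uM final) were preincubated 10 min at room temperature with coupling enzyme reagent before a 20 min substrate/AmpLite Red step.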
PLK1 PBD inh: PLK1 (human) polo-box domain binding inhibition | P53350 | Plk1 PBD binding of FITC phosphopeptide, fluorescence polarization | Potency, µM, usual class: inhibitors | 360,000 tested, 2.8% active | AID 720504; further: series mostly up to about 57 µM; nearly all actives have a fitted effect of over 65% in size
GALK inhibitor: blocks human galactokinase activity. 270,000 tested, 0.007% active. P51570. Purified GALK, Kinase-Glo residual ATP luminescence. Potency, µM (doses to about 57.5 µM), hits mostly inhibitors
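ATP-depletion format; final 35 uM ATP, 100 uM D-galactose, 5 nM enzyme; pH 8.0 HEPES/Mg2+ buffer; 60 min RT; luminescence read 10 min after detection reagent.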
A number is an active result; i = inactive; ? = inconclusive; nt = not tested or not shown. Unless noted, the call rests on the fitted dose curve; in most records, active means well fitted curve in the direction sought with a large enough effect; inconclusive means small, poorly fitted or top-dose-only effect, or another doubt; inactive means no such curve, though single readings can be large; an effect the other way counts as inactive or inconclusive.

SMILES	USP1 inh	VDR inh	USP2a inh	Coupling enz	PLK1 PBD inh	GALK inhibitor
O=[N+]([O-])c1cc2oc3c(c2c(C=NCc2ccncc2)c1O)CCCC3	i	?	i	-32.1	?	i
CC(=O)OC1=C(C#N)Cn2ccc3cccc1c32	nt	nt	i	-41	nt	i
CC(C)(C)c1ccc(S(=O)(=O)/N=C2\C=C(NS(=O)(=O)c3ccccc3)C(=O)c3ccccc32)cc1	?	?	i	-34.6	13.4µM	i
COc1cc(/C=C2/N=C(c3ccccc3)OC2=O)c(F)cc1OCc1ccccc1	nt	i	nt	nt	nt	nt
CC(=O)c1c(C)oc2ccc(N(C(C)=O)S(=O)(=O)c3ccc(Br)cc3)cc12	i	i	nt	nt	i	nt
Cc1cc(=O)oc2c(C)c(OCC(=O)N(C)C)ccc12	i	i	i	i	i	i
O=C(O)CSCc1c(F)cccc1Cl	i	i	i	i	i	i
Cc1ccc(NC2=C(Cl)C(=O)OC2OC(C)C)cc1 (stereo unspecified)	i	i	i	i	i	i
CC(=O)OCC1=C(C(=O)O)N2C(=O)C(NC(=O)c3ccc(COc4ccc(Cl)cc4)o3)C2SC1 (stereo unspecified)	i	45µM	i	i	?	i
COc1ccc(NC(=S)NCCCN2CCCC2)cc1Cl	i	i	i	i	18.9µM	i
Cc1ccc(NC(=S)Nc2ccc3cn[nH]c3c2)cc1C	i	i	i	i	i	i
COc1ccc(-c2nnc(-c3ccccc3O)o2)cc1	i	i	i	i	i	i
CC(C)c1ccc(N(CC(=O)NC2CCCC2)C(=O)CCC(=O)Nc2ccccn2)cc1	i	i	i	i	24µM	i
COc1ccc(C)cc1NC(=O)CN1C(=O)COc2ccc(S(=O)(=O)NC3CCCC3)cc21	i	i	nt	nt	nt	nt
O=C(CSc1ccccn1)Nc1ccc(Cl)cn1	i	i	i	i	24µM	i
CC(NS(=O)(=O)c1ccc2c(c1)c(=O)n(C)c(=O)n2C)C(=O)NC1CCCCC1 (stereo unspecified)	i	i	i	i	26.7µM	i
COc1ccccc1Cn1nnc2c(=O)[nH]c(C3CCN(C(=O)c4ccc(F)cc4)CC3)nc21	i	i	i	i	i	i
C=CC#CC1(O)CC(C)[N+](C)(C)CC1C (stereo unspecified)	i	i	i	i	21.2µM	i
CCOC(=O)c1ccccc1NC(=O)CCNC(=O)Cn1cnc2ccccc2c1=O	i	i	i	i	i	i
CCN(CC)CC(=O)n1c2c(c3ccccc31)CCCC2	i	i	i	i	i	i
CCN(C(=O)COC(=O)c1ccccc1NC(=O)c1ccco1)C1CCS(=O)(=O)C1 (stereo unspecified)	i	i	i	i	i	i
O=[N+]([O-])c1ccc(CS(=O)c2ccccc2)cc1 (stereo unspecified)	i	?	nt	nt	?	nt
N#CC1=C2SCC(O)(c3ccccc3)N2C(=O)CC1c1ccccc1 (stereo unspecified)	i	i	i	i	i	i
COC(=O)C1=CN(c2cccc(OCc3ccccc3)c2)C(N)=C(C#N)C1c1ccccc1 (stereo unspecified)	nt	nt	nt	nt	i	nt
COc1ccc(-c2csc(NC(C)=O)n2)cc1OC	i	?	i	i	27µM	i
SMILES	USP1 inh	VDR inh	USP2a inh	Coupling enz	PLK1 PBD inh	GALK inhibitor
O=[N+]([O-])c1ccc(Cl)cc1Sc1cccc2cccnc12	i	i	i	i	i	i
CC(=O)NCc1ccc(S(=O)(=O)N2CCCN(C)CC2)cc1	i	?	i	i	3.8µM	i
Cc1ccc(C(=O)OCC(=O)Nc2ccc3c(c2)OCCO3)cc1C	i	i	i	nt	i	nt
Cn1c(=O)n(-c2cccc(Cl)c2)c(=O)c2sc3ccccc3c21	i	i	nt	nt	nt	nt
Cc1c(C(=O)N2CCN(c3ccc(C(F)(F)F)cn3)CC2)oc2ccccc12	i	i	i	i	30µM	i
O=C1C(=O)c2c(ccc3ccccc23)-c2ccccc21	4µM	?	nt	nt	i	nt
CCOC(=O)N1CCN(C(=O)CCc2nc3sc4c(c3c(=O)[nH]2)CCCC4)CC1	i	i	i	i	i	i
CC(C)(C)[C@H]1COC(=O)CCC/C=C/C[C@H](CC(=O)N(CCO)Cc2ccccc2)C(=O)N1	i	i	i	nt	i	nt
CCOc1ccc(C2N(c3cc(C)on3)C(=O)C3CCCN32)cc1OC (stereo unspecified)	i	i	i	i	27µM	i
COc1cc2c(C#N)c(N3CCOCC3)nc(N)c2c(N)n1	i	i	i	-52	i	i
CC(=O)Nc1ccc2c(=O)n(-c3ccccc3)sc2c1	i	nt	nt	nt	2.4µM	nt
Cc1ccc(NC(=O)c2ccco2)cc1C	i	i	i	i	21.2µM	i
COc1ccc(CNC(=S)Nc2cc(C)ccc2C)cc1	i	i	i	i	?	i
Cc1ccccc1OCc1nc2ccccc2[nH]1	i	i	i	i	27µM	i
CCOC(=O)C1(C)/C(=N/Nc2ccccc2)C(=O)C(=O)N1c1ccccc1 (stereo unspecified)	i	?	i	i	24µM	i
C=C1c2cccc(O)c2C(O)=C2C(=O)[C@]3(O)C(O)=C(C(N)=O)C(=O)C(N(C)C)C3C(O)C12 (stereo partly specified)	nt	35µM	nt	i	nt	nt
COc1ccccc1CNCCS(=O)(=O)NN1CCOCC1	i	i	i	nt	10.6µM	nt
N#Cc1cc(C(=O)c2cc(Br)ccc2O)cn(C2CC2)c1=O	i	i	i	i	i	i
COc1ccccc1OCc1nc2ccccc2[nH]1	i	i	i	i	i	i
Cc1ccc2c(c1)NC(=O)c1cccc([N+](=O)[O-])c1CO2	nt	nt	i	i	nt	i
COC(=O)CCCC1=CC2=CC(=O)C(C)(OC(=O)c3cccs3)C(=O)C2=CN1c1ccccc1 (stereo unspecified)	?	i	nt	i	i	nt
CCC(=O)Nc1sc(Cc2ccccc2)c(C)c1C(N)=O	i	i	i	i	27µM	i
COc1ccc(NC(=O)CSc2nnc(NC(=O)c3ccccc3C(=O)O)s2)cc1	i	i	i	i	17µM	i
CCOC(=O)C(CC)(CCC(=O)O)c1csc(Nc2ccc(C)cc2)n1 (stereo unspecified)	i	i	i	i	i	i
O=C(O)COc1cccc2c1CCC=C2CCO/N=C(\c1ccccc1)c1cccnc1	nt	50µM	nt	i	nt	nt
COc1cc(-c2nnc3sc(C4CCCCC4)nn23)cc(OC)c1OC	i	i	i	i	i	i
COc1ccccc1/C=C1\SC(=S)N(NS(=O)(=O)c2ccc(C)cc2)C1=O	i	i	i	i	27µM	i
CCCS(=O)(=O)NC(=O)C1(C)CCN(C(=O)c2cc(C(C)(C)C)nn2C)C1 (stereo unspecified)	nt	nt	nt	nt	i	nt
